Screening data (PubChem)
DT40 TDP1 CPT = qHTS for Inhibitors of human tyrosyl-DNA phosphodiesterase 1 (TDP1): qHTS in cells in presence of CPT | chicken DT40 Tdp1-/-;hTDP1 cells + 20 nM CPT, ATP luminescence, 48 h | Potency, µM (titrated, usually from 46.2 µM), for inactives: at the top dose activity change, negative = growth inhibition, usual class: inhibitors | hit rate 12% among 420,000; note: nearly all actives have a fitted effect of over 55% in size
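Chicken DT40 Tdp1-/- cells complemented with human TDP1, 400 cells/well, exposed to compounds plus 20 nM camptothecin for at least 48 h at 37 C; viability read as ATP content by CellTiter-Glo luminescence.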
TDP1 inh = qHTS Assay for Inhibitors of Tyrosyl-DNA Phosphodiesterase (TDP1) | Tyrosyl-DNA phosphodiesterase 1 (Homo sapiens), Q9NUW8 | recombinant TDP1, AlphaScreen DNA substrate cleavage | Potency, µM (titrated, usually from 130 µM), without a hit: at the highest dose activity change, negative = inhibition, hits mostly inhibitors | hit rate 0.28% among 350,000 | AID 485290, 2010; note: nearly all actives have a fitted effect of over 40% in size
Target sequence (Q9NUW8 whole entry, looked up): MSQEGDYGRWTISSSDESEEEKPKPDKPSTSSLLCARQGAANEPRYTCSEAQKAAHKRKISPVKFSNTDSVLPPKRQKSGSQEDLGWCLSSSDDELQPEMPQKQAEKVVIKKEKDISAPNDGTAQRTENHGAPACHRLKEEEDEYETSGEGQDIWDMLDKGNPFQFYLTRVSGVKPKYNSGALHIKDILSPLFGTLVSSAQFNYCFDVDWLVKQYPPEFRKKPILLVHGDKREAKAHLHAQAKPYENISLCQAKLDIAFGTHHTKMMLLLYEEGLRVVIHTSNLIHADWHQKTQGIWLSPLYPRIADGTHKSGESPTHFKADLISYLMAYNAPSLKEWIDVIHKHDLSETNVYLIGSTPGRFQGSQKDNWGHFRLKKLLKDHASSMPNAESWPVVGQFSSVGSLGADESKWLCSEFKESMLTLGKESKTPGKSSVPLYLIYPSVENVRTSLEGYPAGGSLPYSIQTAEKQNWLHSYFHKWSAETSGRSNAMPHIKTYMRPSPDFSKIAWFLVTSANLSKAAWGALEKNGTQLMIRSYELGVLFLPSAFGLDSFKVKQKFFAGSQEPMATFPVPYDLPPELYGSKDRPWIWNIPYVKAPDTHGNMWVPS
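Recombinant human Tdp1 (E. coli-expressed, 1 nM final) preincubated with compounds 15 min at room temperature, then 5'-biotin/3'-phosphotyrosine-FITC DNA substrate (15 nM final) added for 5 min. AlphaScreen beads (10 ug/ml final) added 10 min; cleavage lowers signal.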
TDP1 cell noCPT = qHTS for Inhibitors of human tyrosyl-DNA phosphodiesterase 1 (TDP1): qHTS in cells in absence of CPT. DT40 Tdp1-/- hTDP1 cells, no CPT, ATP luminescence, 48 h. Potency, µM (highest dose often 46.2 µM), for inactives: top-dose activity change, negative = growth inhibition, usual class: inhibitors. hit rate 15% among 420,000. AID 686978, 2013; note: nearly all actives have a fitted effect of over 55% in size
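No-CPT arm: Tdp1-/-;hTDP1 DT40 cells (400/well) plus compounds, incubated ≥48 hr at 37 °C. Readout CellTiter-Glo luminescence.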
Gal4-VP16 FLuc = VP16 counterscreen qHTS for inhibitors of ROR gamma transcriptional activity; Drosophila S2 Gal4-VP16 UAS-luciferase, luminescence, 20 h; Potency, µM (highest dose often 53.6 µM), for inactives: at the top dose activity, negative = inhibition, most hits filed as inhibitors; hit rate 3.5% among 310,000; AID 2546, 2010;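 note: Gal4-VP16 expression switched on by copper sulfate through the metallothionein promoter; nearly all actives have a fitted effect of over 50% in size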
RORg inh = qHTS for inhibitors of ROR gamma transcriptional activity. hit rate 5.4% among 310,000. Drosophila S2 Gal4-RORgamma UAS-luciferase reporter, 20 h. Potency, µM (highest dose often 53.6 µM), without a hit: at the highest dose activity change, negative = inhibition, actives largely listed as inhibitors. Nuclear receptor ROR-gamma (Mus musculus), P51450; note: nearly all actives have a fitted effect of over 60% in size
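Compounds are pin-transferred onto Drosophila Schneider cells expressing a copper-inducible Gal4–ROR gamma transactivation domain fusion. After 1 hr, copper sulfate is added to 700 uM final; luciferase is read 20 hr later.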
Active calls of the source: *; ? = inconclusive; . = not tested or not shown; ! = not active in a repeat; [ ] = another dose, or the depositor's remark. Sampled rows, rich in hits. Any-hit rate of the full collection: about 19%. Calls come from the whole dose curve; as a rule, active = well fitted curve in the direction sought with a large enough effect; inconclusive = small, poorly fitted or top-dose-only effect, or another doubt; inactive = no such curve, though single readings can be large; an effect the other way counts as inactive or inconclusive. % is set by controls: 0 for no effect and ±100 for the full control effect; potency is the fitted concentration of half-maximal effect.

SMILES	DT40 TDP1 CPT	TDP1 inh	TDP1 cell noCPT	Gal4-VP16 FLuc	RORg inh
COc1ccc([C@H]2/C=C\CN(C(=O)c3ccccc3)[C@@H](C)C(=O)N2Cc2ccc(F)cc2)cc1	?	.	23µM*	.	.
Cn1nc([N+](=O)[O-])nc1Sc1nnc(-c2ccccc2)o1	5.2µM*	-2%	4.6µM*	?	?
CCN1C(=O)C(CC(=O)Nc2ccc(Cl)cc2)N(NC(=O)c2ccncc2)C1=S (stereo not drawn)	3%	7%	-13%	6%	-15%
O=[N+]([O-])c1cccnc1NCc1cccs1	0%	3%	2%	26%	29%
Cc1nc2ccc(S(=O)(=O)CCC(=O)Nc3ccccc3C)cc2s1	-24%	5%	-4%	.	.
O=C(O)C1C2C=CC(C2)C1C(=O)NCc1ccc2c(c1)OCO2 (stereo not drawn)	-13%	12%	-3%	-5%	-20%
O=C(CSc1nnc(CN2CCCCC2)n1-c1ccccc1)c1ccc2c(c1)OCO2	?	5%	21µM*	-3%	-3%
Cc1ccc(CC(=O)Nc2c(C(=O)N3CCN(c4ccccc4F)CC3)oc3ccccc23)cc1	?	14%	18µM*	.	.
COc1ccc(NC(=O)c2ccco2)cc1NC(=O)c1ccccc1F	-7%	?	-15%	4%	15%
COc1ccc(NC(=O)C2CCN(C(=O)c3cccs3)CC2)c(OC)c1	?	3%	?	-6%	1%
CCc1ccc(OCC(=O)N(Cc2ccc(OC)cc2)C2CCS(=O)(=O)C2)cc1 (stereo not drawn)	?	12%	-23%	.	.
Clc1ccc(-c2nc3nc4ccccc4nc3n2Cc2ccco2)cc1	?	-5%	16µM*	?	-3%
CC(C)COC(=O)N1CCCCC1c1cc(C(=O)Nc2ccccc2)no1 (stereo not drawn)	18µM*	.	?	.	.
O=S(=O)(NCCc1nnc2ccc(SCc3c(F)cccc3Cl)nn12)c1ccccc1	?	3%	23µM*	.	.
CC(C)c1nc(CN(C)C(=O)N[C@H](C(=O)N[C@@H](Cc2ccccc2)C[C@H](O)[C@H](Cc2ccccc2)NC(=O)OCc2cncs2)C(C)C)cs1	17µM*!	-2%	21µM*!	2%	?
COc1ccc(-c2ccc3c(c2)S(=O)(=O)c2cccc(C(=O)NC4CC4)c2C3=O)cc1OC	?	-10%	-27%	.	.
CCNC(=S)Nc1ccccc1-c1ccccc1	0%	0%	-13%	11µM*	8.9µM*
Nc1nc2ccc(-c3nc4ccccc4o3)cc2s1	-24%	3%	?	?	?
CC(C)(C)CC(C)(C)c1ccc(OCC(=O)N/N=C/c2ccc(S(=O)(=O)O)o2)cc1	13%	.	-10%	4%	12%
O=C(CSc1ccc(-c2ccccn2)nn1)NCc1ccccc1	0%	3%	4%	-6%	-13%
Cc1cc(C)c2c(N)c(C(=O)c3ccccc3Cl)sc2n1	-29%	5%	?	2%	12%
Cc1nc(SCC(=O)NCc2ccco2)c2c3c(sc2n1)CCCC3	?	1%	?	4%	0%
O=C1CC(N(CCc2ccccc2)C(=S)Nc2cc(Cl)ccc2Cl)C(=O)N1c1c(Cl)cccc1Cl (stereo not drawn)	16µM*	4%	10µM*	-6%	-27%
CCCN(CC(=O)Nc1cc(Cl)cc(Cl)c1)CC(=O)Nc1ccc(F)c(F)c1F	?	2%	23µM*	22µM*	?
Cc1cc(C)cc(C(=O)Oc2coc(CSc3nnc(NC(=O)C4CC4)s3)cc2=O)c1	-1%	-3%	?	-21%	?
O=C(Nc1cccc(C(F)(F)F)c1)C1CCN(S(=O)(=O)c2cccnc2)CC1	?	0%	21µM*	-6%	24%
